The target of test [1] is Agonist Androgen Response Element (ARE), AR (gene 367) (UniProt P10275). Nature of the test: OT_AR_ARELUC_AG_1440: Odyssey Thera (OT) 24-hour CHO-K1 Luciferase Assay for Agonist Androgen Response Element (ARE) (AID 2283379). The essentials: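 Gain-of-signal reporter endpoint: cells (CHO-K1, hamster) are treated 24 h, luciferin/ATP reagent added, and luminescence compared with DMSO baseline.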

Test [2] addresses Estrogen receptor beta (Homo sapiens) (UniProt Q92731). Nature of the test: OT_ER_ERbERb_1440: Odyssey Thera (OT) 24-hour HEK293T Protein-Complementation Assay for Estrogen Receptor-beta/-beta Homodimer (AID 2283380).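 Also: scored as signal increase over DMSO baseline for both agonists and antagonists.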 The method, boiled down:
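HEK293T cells stably expressing ER beta LBD (aa 310-547) homodimer fragment-complementation reporter, dosed 24 h. Cells formaldehyde-fixed, Draq5-stained; gain in nuclear (agonist) or nuclear plus cytoplasmic (antagonist) fluorescence versus DMSO read by laser scanning cytometry.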

Test [3] has as its target Estrogen receptor (Homo sapiens) (UniProt P03372). Nature of the test: OT_ERa_GFPERaERE_0480: Odyssey Thera (OT) 8-hour HeLa Transcription Induction Assay for Estrogen Receptor (AID 2283381; active = hit-call score of the fitted dose curve at least 0.9, where 1 is the maximum; inactive = score below 0.9). The method, boiled down:
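An 8 h HeLa transcription-induction format with a GFP reporter under ERE control, read by fluorescence microscopy; single endpoint fitted positively with DMSO as baseline.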

For test [4] the target is unchanged. In words: OT_ERa_GFPERaERE_0120: Odyssey Thera (OT) 2-hour HeLa Transcription Induction Assay for Estrogen Receptor (AID 2283382). The essentials: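 Two-hour compound treatment of HeLa cells preceded microscopy imaging of an inducible fluorescent reporter. Image-based quantification gave one endpoint, analysed for signal increase relative to DMSO controls.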

In test [5] the target is Peroxisome proliferator-activated receptor gamma (Homo sapiens) (UniProt P37231). In words: OT_PPARg_PPARgSRC1_0480: Odyssey Thera (OT) 8-hour Protein-Complementation Assay for Peroxisome Proliferator-activated Receptor Gamma / SRC-1 Co-activator (AID 2283387).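 Also: nuclear to cytoplasmic split Venus YFP fluorescence ratio reporting PPARg SRC-1 interaction.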 The method, boiled down:
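Protein-fragment complementation of split Venus YFP reports PPARg/SRC-1 interaction in HEK293T (transfected 48 h before treatment), exposed 8 h. Readout: N/C fluorescence ratio at 488 nm from imaging, Draq5 for segmentation, positive fit relative to DMSO.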

Test [6] addresses mouse Estrogen Receptor alpha (Era), Esr1 (gene 13982) (UniProt P19785). In words: NVS_NR_mERa: NovaScreen (NVS) Nuclear Receptor Binding Assay for mouse Estrogen Receptor alpha (Era) (AID 2283378).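 Also: hit means loss of bound radioligand signal relative to DMSO.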 The essentials:
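Measurements come from scintillation counting after filtration, taken 18 hours after chemicals were added to a cell-free mouse Era preparation with radioligand. Screening was duplicate at 25 uM, with concurrent positive and negative controls and confirmatory concentration series for actives.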

In test [7] the target is Retinoic acid receptor RXR-alpha (Homo sapiens) (UniProt P19793). In words: OT_NURR1_NURR1RXRa_0480: Odyssey Thera (OT) 8-hour HEK293T Protein Complementation Assay for Nurr1/retinoid X receptor (RXR) (AID 2283385). The method, boiled down:
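Gain in fluorescent complementation signal over DMSO, measured 8 hours after chemical dosing of human kidney HEK293T cells, indicated enhanced Nurr1–RXRα association.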

The target is the same in test [8]. In words: OT_NURR1_NURR1RXRa_1440: Odyssey Thera (OT) 24-hour HEK293T Protein Complementation Assay for Nurr1/retinoid X receptor (RXR) (AID 2283386). The essentials:
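Cell-based binding reporter: HEK293T cells, 24 h exposure, fluorescence-detected fragment complementation, DMSO as baseline.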

For test [9], the target named is human Norepinephrine Transporter (NET), SLC6A2 (gene 6530) (UniProt P23975). In words: NVS_TR_hNET: NovaScreen (NVS) Transporter Assay for human Norepinephrine Transporter (NET) (AID 2283377).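 Also: cell-free membrane protein extracted from CHO cells expressing human NET.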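 As to AC50: displacement of radioligand from human NET seen as loss of scintillation signal.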 The method, boiled down: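 CHO cell extracts expressing the transporter; tritiated or iodinated tracer displaced competitively; filtration plus scintillation readout at 1 h. Single-point duplicates at 25 uM, concentration series for follow-up; activity = signal drop relative to DMSO.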

Test [10] has as its target Bile acid receptor (Homo sapiens) (UniProt Q96RI1). Nature of the test: OT_FXR_FXRSRC1_0480: Odyssey Thera (OT) 8-hour HEK293T Protein-Complementation Assay for Farnesoid X receptor/SRC-1 Co-activator (AID 2283383). The method, boiled down: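 Readings were taken 8 h after dosing HEK293T cells in a split-reporter complementation format pairing FXR with SRC-1. Increased fluorescence relative to DMSO-treated wells defined activity.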

Molecules are shown by their SMILES. Values joined by “and” are separate entries in the source; they are usually repeats but may differ in a detail not shown here. Equal entries are not always repeated. Results filed as inconclusive are left out. Some structures have more than one record in an assay (separate samples or runs), and their calls can disagree. Active and inactive are the calls of the source. The calls were made as follows, unless noted: active = hit-call score of the fitted dose curve at least 0.9, where 1 is the maximum; inconclusive = response in the unintended direction; inactive = score below 0.9.

Chain of Agonist Androgen Response Element (ARE), AR (gene 367) (P10275 whole entry, looked up): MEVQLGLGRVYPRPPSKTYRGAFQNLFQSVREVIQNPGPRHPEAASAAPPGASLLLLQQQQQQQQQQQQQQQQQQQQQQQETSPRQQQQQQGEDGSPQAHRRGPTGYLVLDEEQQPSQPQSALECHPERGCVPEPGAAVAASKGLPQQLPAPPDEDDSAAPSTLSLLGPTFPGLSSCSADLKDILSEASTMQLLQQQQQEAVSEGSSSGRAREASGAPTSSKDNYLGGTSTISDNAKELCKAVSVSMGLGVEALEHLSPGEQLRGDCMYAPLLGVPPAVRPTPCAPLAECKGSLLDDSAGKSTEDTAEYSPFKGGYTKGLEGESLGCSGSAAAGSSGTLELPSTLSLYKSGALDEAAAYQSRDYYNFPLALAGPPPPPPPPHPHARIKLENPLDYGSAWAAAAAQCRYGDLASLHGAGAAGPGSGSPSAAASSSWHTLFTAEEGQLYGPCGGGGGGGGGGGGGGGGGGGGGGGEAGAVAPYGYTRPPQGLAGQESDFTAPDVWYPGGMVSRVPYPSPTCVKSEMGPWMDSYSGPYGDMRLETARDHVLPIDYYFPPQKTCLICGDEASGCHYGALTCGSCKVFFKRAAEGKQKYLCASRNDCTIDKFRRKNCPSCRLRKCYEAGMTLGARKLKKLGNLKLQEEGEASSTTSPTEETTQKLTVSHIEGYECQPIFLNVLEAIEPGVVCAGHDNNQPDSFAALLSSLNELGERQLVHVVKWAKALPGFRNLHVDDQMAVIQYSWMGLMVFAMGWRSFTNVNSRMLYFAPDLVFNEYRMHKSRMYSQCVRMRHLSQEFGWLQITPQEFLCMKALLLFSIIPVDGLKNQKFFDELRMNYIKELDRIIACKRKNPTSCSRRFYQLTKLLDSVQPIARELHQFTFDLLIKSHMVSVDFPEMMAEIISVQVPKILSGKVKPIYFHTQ
Chain of mouse Estrogen Receptor alpha (Era), Esr1 (gene 13982) (P19785 whole entry, looked up): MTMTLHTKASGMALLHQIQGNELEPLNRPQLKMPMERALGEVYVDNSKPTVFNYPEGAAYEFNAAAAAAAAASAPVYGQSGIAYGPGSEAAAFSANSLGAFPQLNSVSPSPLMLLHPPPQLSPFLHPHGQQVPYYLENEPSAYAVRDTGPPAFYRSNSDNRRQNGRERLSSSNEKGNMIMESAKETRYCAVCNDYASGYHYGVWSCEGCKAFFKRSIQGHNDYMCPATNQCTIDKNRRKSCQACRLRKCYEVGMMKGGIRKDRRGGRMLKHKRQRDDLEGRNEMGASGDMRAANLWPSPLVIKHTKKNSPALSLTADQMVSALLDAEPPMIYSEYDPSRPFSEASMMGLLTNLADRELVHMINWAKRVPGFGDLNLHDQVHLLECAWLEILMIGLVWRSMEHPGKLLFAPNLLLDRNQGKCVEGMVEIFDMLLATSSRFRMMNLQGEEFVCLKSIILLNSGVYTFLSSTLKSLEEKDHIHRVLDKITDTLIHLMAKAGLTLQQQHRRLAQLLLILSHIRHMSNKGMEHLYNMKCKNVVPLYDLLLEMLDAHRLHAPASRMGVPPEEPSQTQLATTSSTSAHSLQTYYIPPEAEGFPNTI
Chain of Bile acid receptor (Homo sapiens) (Q96RI1 whole entry, looked up): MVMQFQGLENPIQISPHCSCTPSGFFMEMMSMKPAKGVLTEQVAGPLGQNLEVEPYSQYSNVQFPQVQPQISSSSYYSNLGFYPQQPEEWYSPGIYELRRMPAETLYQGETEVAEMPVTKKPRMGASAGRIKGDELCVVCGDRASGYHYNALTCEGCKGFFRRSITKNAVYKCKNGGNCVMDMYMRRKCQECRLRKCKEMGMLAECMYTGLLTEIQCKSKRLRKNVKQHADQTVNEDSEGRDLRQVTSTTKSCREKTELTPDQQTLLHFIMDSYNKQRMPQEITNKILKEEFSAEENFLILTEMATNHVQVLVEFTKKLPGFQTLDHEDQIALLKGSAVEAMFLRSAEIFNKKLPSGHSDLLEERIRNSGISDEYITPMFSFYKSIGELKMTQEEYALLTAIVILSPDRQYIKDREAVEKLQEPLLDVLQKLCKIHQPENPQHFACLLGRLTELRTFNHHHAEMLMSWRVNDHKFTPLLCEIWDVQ
Chain of Estrogen receptor beta (Homo sapiens) (Q92731 whole entry, looked up, the tested form may be a part): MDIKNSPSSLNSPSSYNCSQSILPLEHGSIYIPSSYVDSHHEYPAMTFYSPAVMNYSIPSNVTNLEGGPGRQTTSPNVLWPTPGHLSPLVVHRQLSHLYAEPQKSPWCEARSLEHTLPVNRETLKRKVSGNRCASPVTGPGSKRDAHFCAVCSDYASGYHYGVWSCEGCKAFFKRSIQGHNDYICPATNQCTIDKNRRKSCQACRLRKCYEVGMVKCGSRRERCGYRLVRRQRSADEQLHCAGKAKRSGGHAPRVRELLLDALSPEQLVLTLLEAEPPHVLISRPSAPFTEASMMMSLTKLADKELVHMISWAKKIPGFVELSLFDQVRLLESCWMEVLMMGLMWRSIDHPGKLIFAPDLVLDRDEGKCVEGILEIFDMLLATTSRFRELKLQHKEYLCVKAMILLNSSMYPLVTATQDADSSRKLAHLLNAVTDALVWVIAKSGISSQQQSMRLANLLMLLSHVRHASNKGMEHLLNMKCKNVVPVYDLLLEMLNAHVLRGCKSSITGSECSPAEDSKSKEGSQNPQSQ
Chain of human Norepinephrine Transporter (NET), SLC6A2 (gene 6530) (P23975 whole entry, looked up): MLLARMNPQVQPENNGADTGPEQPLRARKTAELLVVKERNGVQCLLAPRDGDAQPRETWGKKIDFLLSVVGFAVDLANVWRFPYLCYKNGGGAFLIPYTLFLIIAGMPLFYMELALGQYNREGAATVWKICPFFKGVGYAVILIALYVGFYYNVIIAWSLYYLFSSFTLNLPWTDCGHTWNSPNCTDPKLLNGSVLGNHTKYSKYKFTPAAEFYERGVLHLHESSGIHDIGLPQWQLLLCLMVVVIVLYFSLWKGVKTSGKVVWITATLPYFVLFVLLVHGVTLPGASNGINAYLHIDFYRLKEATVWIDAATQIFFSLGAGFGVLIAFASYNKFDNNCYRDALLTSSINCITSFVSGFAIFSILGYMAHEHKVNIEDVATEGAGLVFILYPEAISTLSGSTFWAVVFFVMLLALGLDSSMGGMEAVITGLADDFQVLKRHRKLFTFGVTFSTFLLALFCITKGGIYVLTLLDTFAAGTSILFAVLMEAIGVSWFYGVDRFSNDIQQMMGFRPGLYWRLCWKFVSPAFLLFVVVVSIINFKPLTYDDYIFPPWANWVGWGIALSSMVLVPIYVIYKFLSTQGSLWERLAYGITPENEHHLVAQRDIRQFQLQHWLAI
Chain of Peroxisome proliferator-activated receptor gamma (Homo sapiens) (P37231 whole entry, looked up, the tested form may be a part): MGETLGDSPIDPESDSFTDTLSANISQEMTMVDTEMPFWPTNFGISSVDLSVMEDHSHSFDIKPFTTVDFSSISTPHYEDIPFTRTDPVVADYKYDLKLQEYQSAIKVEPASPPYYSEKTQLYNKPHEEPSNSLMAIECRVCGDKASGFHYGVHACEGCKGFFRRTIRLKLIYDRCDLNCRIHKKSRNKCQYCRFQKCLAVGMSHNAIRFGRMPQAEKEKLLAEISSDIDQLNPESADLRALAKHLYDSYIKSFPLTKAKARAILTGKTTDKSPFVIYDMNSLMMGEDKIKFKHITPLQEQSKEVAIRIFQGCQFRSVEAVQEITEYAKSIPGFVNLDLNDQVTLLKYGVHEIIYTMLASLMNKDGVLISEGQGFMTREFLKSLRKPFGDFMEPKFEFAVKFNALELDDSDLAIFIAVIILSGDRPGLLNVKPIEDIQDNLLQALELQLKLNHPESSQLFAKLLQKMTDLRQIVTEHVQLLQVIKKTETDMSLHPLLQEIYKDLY
Chain of Estrogen receptor (Homo sapiens) (P03372 whole entry, looked up): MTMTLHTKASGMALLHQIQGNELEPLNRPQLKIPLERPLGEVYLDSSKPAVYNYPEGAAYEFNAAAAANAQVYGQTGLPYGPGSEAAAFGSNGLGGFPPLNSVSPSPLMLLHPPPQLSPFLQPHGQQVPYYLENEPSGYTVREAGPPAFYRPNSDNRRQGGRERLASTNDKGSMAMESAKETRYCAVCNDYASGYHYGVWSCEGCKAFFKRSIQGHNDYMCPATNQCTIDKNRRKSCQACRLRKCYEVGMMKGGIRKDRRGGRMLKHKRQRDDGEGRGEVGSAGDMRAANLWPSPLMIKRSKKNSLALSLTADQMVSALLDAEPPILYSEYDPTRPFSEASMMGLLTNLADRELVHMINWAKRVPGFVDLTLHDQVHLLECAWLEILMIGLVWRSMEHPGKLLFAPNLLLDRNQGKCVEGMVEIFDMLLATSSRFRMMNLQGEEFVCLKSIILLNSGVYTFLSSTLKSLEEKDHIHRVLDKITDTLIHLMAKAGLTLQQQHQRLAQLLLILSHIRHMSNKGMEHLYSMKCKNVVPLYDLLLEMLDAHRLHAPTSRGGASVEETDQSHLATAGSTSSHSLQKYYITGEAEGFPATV
Chain of Retinoic acid receptor RXR-alpha (Homo sapiens) (P19793 whole entry, looked up): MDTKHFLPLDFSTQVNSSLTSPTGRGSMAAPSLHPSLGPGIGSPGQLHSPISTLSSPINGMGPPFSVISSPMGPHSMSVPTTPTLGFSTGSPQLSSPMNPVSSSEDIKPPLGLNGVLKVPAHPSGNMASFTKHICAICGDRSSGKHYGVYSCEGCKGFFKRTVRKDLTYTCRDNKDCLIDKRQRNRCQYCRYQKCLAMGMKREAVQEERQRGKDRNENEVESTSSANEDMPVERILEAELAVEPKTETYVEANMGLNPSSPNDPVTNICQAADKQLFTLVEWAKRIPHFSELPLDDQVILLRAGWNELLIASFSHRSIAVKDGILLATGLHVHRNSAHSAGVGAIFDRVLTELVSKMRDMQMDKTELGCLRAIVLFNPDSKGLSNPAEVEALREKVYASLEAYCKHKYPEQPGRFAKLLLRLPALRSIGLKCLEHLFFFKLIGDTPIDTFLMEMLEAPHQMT

For `CCCCCCCCCC[N+](C)(C)[O-]`, the compound was called inactive in [1], in [2], in [3], in [4] and in [5].

As to `CC(=O)[C@@]1(O)CC[C@H]2[C@@H]3CCC4=CC(=O)CC[C@]4(C)[C@H]3CC[C@@]21C`, in test [6], the AC50 (in general, the concentration at which the activity in the assay is half-maximal) was 10.1 µM (active). Besides, the outcome in [6], in test [2], in test [7] and in test [8] was inactive.

On to `CCCCCCCCCCCCCCOS(=O)(=O)O`, for which the AC50 in [9] was 37.7 µM (active); in [3], 92.3 µM (active); in test [7], 79.4 µM (active). Also, the compound was classed as inactive in test [2], in [4], in [7], in test [8] and in test [5].

As for `Cc1cc(Cc2ccc(N)c(C)c2)ccc1N`, the AC50 was 6.22 µM (active) in test [9], 64.1 µM (active) in test [2] and 50 µM (active) in test [10]. Besides, the call in test [7] and in [8] was inactive.

`COC(=O)[C@H]1[C@H]2C[C@@H]3c4[nH]c5cc(OC)ccc5c4CCN3C[C@H]2C[C@@H](OC(=O)c2cc(OC)c(OC)c(OC)c2)[C@@H]1OC`: the half-maximal activity concentration (AC50) in test [9] was 5.72 µM (active); in [7], 16.6 µM (active) and 22.4 µM (active); in [8], 16.5 µM (active) and 25.1 µM (active); in test [5] it was 11.4 µM (active) and 58 µM (active).

Consider `C=CCCCCCCCCCCCC`, for which the result in [1], in test [2], in test [10], in [7], in test [8] and in test [5] was inactive.

As to `CN(C)C(=O)NC1(c2ccccc2)CCN(CCC[C@]2(c3ccc(Cl)c(Cl)c3)CCCN(C(=O)c3ccccc3)C2)CC1`, the AC50 in test [9] is 0.124 µM (active); in test [10], 15.9 µM (active); in test [7], 19.3 µM (active). For the same compound, the compound was classed as inactive in test [6], in test [2], in test [3], in test [4], in test [7] and in test [8]. In addition, the call in test [5] was inactive.

Consider `O=C(Oc1ccccc1)c1cccc(C(=O)Oc2ccccc2)c1`, for which the outcome in test [1], in test [2], in [8] and in [5] was inactive. In addition, the concentration at half-maximal activity (AC50) in [10] was 72 µM (active); in test [7], 75.2 µM (active) and 79.8 µM (active); in test [8] it was 69.2 µM (active).

In the case of `NC(=Nc1ccccc1)Nc1ccccc1`, the outcome in [9], in test [2], in test [3], in test [4], in [10] and in [5] was inactive. Besides, the AC50 is 5.14 µM (active) and 12.2 µM (active) in test [7]; 11.6 µM (active) in [8].

Regarding `CC1=C(C)S(=O)(=O)CCS1(=O)=O`, the compound was classed as inactive in [1], in test [2], in [3], in [4], in test [7] and in test [5].

On to `CN(C)C(=O)NC1(c2ccccc2)CCN(CC[C@@]2(c3ccc(F)c(F)c3)CN(C(=O)c3ccccc3)CCO2)CC1`, for which the outcome in test [9], in [10], in test [7], in test [8] and in [5] was inactive.

Regarding `CCc1nc(N)nc(N)c1-c1ccc(Cl)cc1`, the AC50 in test [9] was 2.23 µM (active). Also, the compound was called inactive in [2], in [3], in [4], in [10], in [7] and in test [8]. The compound was called inactive in test [5].

Turning to `OCC(CO)n1cnc(-c2ccc(F)cc2)c1-c1ccnc(Oc2ccccc2)n1`, the call in test [6], in test [2], in test [3], in test [4], in test [7] and in test [8] was inactive. The compound was called inactive in test [5].

Turning to `CCc1cc(C2=C(C(=O)O)N(c3ccccc3C(F)(F)F)S(=O)(=O)c3ccccc32)cc2c1OCO2`, the result in test [9] and in test [8] was inactive.

Take `O=C(NS(=O)(=O)/C=C/c1cccs1)c1ccc(F)cc1Br`: the compound was called inactive in test [1], in test [2], in test [3], in test [4], in test [10] and in test [5]. The concentration at half-maximal activity (AC50) is 29.6 µM (active) in [7] and 17.3 µM (active) in test [8].

Take `O=Cc1ccccc1C=O`: in [9], the AC50 is 7.28 µM (active). Further, the result in test [1], in [2], in test [3], in test [4], in [8] and in test [5] was inactive.

As to `CC(C)OC(=O)C(C)(C)Oc1ccc(C(=O)c2ccc(Cl)cc2)cc1`, the result in test [6], in test [2], in [3], in [4], in test [7] and in test [8] was inactive. Besides, the AC50 in test [10] was 12.8 µM (active).

Turning to `CSc1ccc(Oc2ccc(S(N)(=O)=O)cc2CN(C)C)cc1C`, the AC50 in test [9] was 4.12 µM (active); in test [7], 50 µM (active); in test [8] it was 57.5 µM (active) and 19 µM (active). Moreover, the compound was called inactive in test [6], in test [1], in test [2], in test [3], in test [4] and in test [10]. Besides, the call in test [7] and in [5] was inactive.

`COc1ccc(OC(F)(F)F)cc1CN[C@H]1CCCN[C@H]1c1ccccc1`: the AC50 in [9] is 11.1 µM (active); in test [3], 85.4 µM (active); in [4], 75.7 µM (active); in test [10], 11.3 µM (active). The compound was classed as inactive in [2].

For `CC(C)NCC(O)c1ccc(O)c(O)c1` (stereo unspecified), the outcome in test [9], in test [2] and in [5] was inactive. The half-maximal activity concentration (AC50) in test [7] was 0.03 µM (active); in test [8] it was 35.5 nM (active) and 30 nM (active).

As for `S=c1[nH]c2ccccc2s1`, the AC50 in [9] is 13.6 µM (active). The call in test [2], in [10], in test [8] and in [5] was inactive.

For the compound `O=C(O)CN(CC(=O)O)CC(=O)O`, the result in test [9], in [3], in [4], in test [10], in [7] and in test [8] was inactive. Also, the compound was classed as inactive in test [5].

Regarding `O=C(N[C@@H](c1ccccc1)[C@@H]1CCCCN1)c1cccc(C(F)(F)F)c1Cl`, the AC50 in test [9] is 8.04 µM (active); in test [10], 31.6 µM (active). In addition, the compound was classed as inactive in [2], in test [3], in [4] and in [5].

Consider `CCC(C)N(C)C(=O)c1cc2ccccc2c(-c2ccccc2Cl)n1` (stereo unspecified), for which, in test [9], the AC50 was 6.81 µM (active). For the same compound, the outcome in test [1], in [2], in test [3], in [4], in [7] and in test [8] was inactive. The compound was classed as inactive in test [5].

`CCCCC(CC)COC(=O)CCCCCCCC(=O)OCC(CC)CCCC` (stereo unspecified): the call in test [6], in test [10], in test [7] and in test [8] was inactive.

Regarding `O=C1CCCCC1`, the compound was called inactive in test [1], in test [2], in [3], in [4], in [8] and in test [5].

For `Cc1ccc(-c2cc(C(F)(F)F)nn2-c2ccc(S(N)(=O)=O)cc2)cc1`, the concentration at half-maximal activity (AC50) in test [9] was 6.38 µM (active). The compound was called inactive in [6], in test [1], in [3], in test [4] and in test [5].

For the origin of these results see PubChem BioAssay (EPA / NIEHS).
